This is an account of results in PubChem BioAssay AID777 (Sanford-Burnham Center for Chemical Genomics, 2007).

The campaign covered roughly 96,000 compounds. About 19,000 (20%) were called active. These entries were drawn from the full list. Values without a mark were called inactive.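 Rule for the calls: active = blocking of liver enzyme CYP2C9 beyond about 50% at 5 µM (limit read from the data); inactive = the rest.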

In this test the target is Cytochrome P450 2C9 (Homo sapiens) (UniProt P11712). Kind of test: blockers of cytochrome P450 2C9 activity – biochemical, luminescence, ADME assay, primary screen (AID 777). The settings on record: CYP2C9 Supersomes, luciferin-H conversion, at 5 µM, hits give high values.
Chain of Cytochrome P450 2C9 (Homo sapiens) (P11712 whole entry, looked up): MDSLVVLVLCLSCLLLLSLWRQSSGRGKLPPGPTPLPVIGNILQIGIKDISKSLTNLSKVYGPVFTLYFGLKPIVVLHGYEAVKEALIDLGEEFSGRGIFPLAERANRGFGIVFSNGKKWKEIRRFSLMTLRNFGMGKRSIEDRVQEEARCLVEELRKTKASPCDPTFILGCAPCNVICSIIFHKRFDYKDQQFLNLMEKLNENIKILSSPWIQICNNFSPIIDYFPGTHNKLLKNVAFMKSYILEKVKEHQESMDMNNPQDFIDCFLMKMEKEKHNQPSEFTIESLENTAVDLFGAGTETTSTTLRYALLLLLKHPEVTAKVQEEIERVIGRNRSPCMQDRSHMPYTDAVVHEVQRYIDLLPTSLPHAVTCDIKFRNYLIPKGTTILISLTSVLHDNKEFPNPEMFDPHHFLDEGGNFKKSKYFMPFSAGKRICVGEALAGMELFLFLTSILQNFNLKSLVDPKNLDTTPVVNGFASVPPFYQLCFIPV
As to `O=C(CSc1nc2ccccc2o1)N1CCN(c2ccc(Cl)cc2)CC1`, the inhibition is -11.9%.

On to `Cc1[nH]n(-c2cccc(Cl)c2)c(=O)c1/C=N/n1c(C)nc2ccccc2c1=O`, for which the inhibition is 70.7% (active).

With `CCOCCCNC(=O)Cc1cc(=O)[nH]c(=O)[nH]1`, the inhibition is -6.2%.

For the compound `Cc1cccc(C(=O)N2CCCN(C(=O)c3cccc(C)c3)CC2)c1`, the inhibition was 70.4% (active).

As for `CCCNS(=O)(=O)c1ccc(CCC(=O)NCc2cccnc2)cc1`, the inhibition was 76.8% (active).

As to `CCCCCCOC(=O)NCC(O)c1ccccc1` (centres undefined), the inhibition is 23.8%.

With `Cc1c(C(=O)N2CCOCC2)[nH]c2ccc(OCc3ccccc3)cc12`, the inhibition was 72.7% (active).

Regarding `COc1cccc(Nc2ncccc2C(=O)O)c1`, the inhibition was -5.5%.

As for `CCC(c1nnnn1C1CCCC1)N(Cc1cccs1)Cc1cc2cccc(C)c2[nH]c1=O` (centres undefined), the inhibition was -52.1%.

In the case of `COCc1cc(C)nc(Nc2cc(C)ccc2C)c1C#N`, the inhibition was 15.6%.

As for `COc1cccc(-c2nnc(NC(=O)c3ccc(S(=O)(=O)N(CC(C)C)CC(C)C)cc3)o2)c1`, the inhibition is 58.9% (active).

As for `CCCCOCCCNC(=O)c1ccccc1OCC`, the inhibition was -187%.

For `CC1=NC2(CCCc3c2no[n+]3[O-])N(O)C1(C)C` (centres undefined), the inhibition was 11.5%.

With `CN(C)c1ccc(NC(=O)c2ccncc2)c2ccccc12`, the inhibition is 43.9%.

As to `CC(C)Cn1cnc2c1c(=O)n(CC(O)c1ccccc1)c(=O)n2CC(C)C` (centres undefined), the inhibition is -5.7%.

`Cc1cc(C)c(NC(=O)CS(=O)CC(=O)Nc2cccnc2)c(C)c1` (centres undefined): the inhibition is 22.7%.

Consider `O=[N+]([O-])c1ccc(C=Nc2ccc(Cl)cc2Cl)s1`, for which the inhibition is 7.9%.

As for `CCC(C)(C)n1nnnc1C(c1ccccc1OC)N1CCSCC1` (centres undefined), the inhibition is 17%.

As to `Cc1ccc(C(=O)NC2CC(C)(C)NC(C)(C)C2)c(C)c1`, the inhibition was -6.6%.

As to `CCCn1c(C(Cc2ccccc2)NC(=O)COC)nc2ccccc21` (centres undefined), the inhibition is 74.5% (active).

Turning to `Cc1cc(C)cc(OCc2nnc(SCC(=O)Nc3ccccc3)o2)c1`, the inhibition was -3%.

Regarding `O=C(CSc1ccccc1)Nc1ccc(NC(=O)c2ccco2)cc1`, the inhibition was 42.7%.

For `O=C(Nc1cccnc1)c1noc2c1CCCCC2`, the inhibition is 33.5%.

`Cc1ccc(S(=O)(=O)N2CCN(S(=O)(=O)N3CCOCC3)CC2)cc1`: the inhibition was -55.7%.

As for `Cc1nonc1NC(=O)c1ccccc1Br`, the inhibition is -27.2%.

`CC(C)CNC(=S)NNC(=O)c1ccccc1OC(F)F`: the inhibition is 3.6%.

`Cc1cccc(NC(=O)C(C)N2C(=O)C3C4CC(C(Br)C4Br)C3C2=O)c1` (centres undefined): the inhibition was 51.6% (active).

With `O=C(/C=C/c1ccco1)Nc1ccc(Oc2ccccc2)cc1`, the inhibition was 11.5%.

With `COc1ccc(Cn2c(=O)sc3ccccc32)cc1OC`, the inhibition was 29.2%.

On to `Clc1ccccc1SCc1nc2ccccc2[nH]1`, for which the inhibition is 36.9%.

Take `CC(C)NC(=O)C(=O)N/N=C/c1ccco1`: the inhibition was -20.6%.

For `COC(=O)c1cc(OC)c(OC)cc1NC(=O)C1CCCO1` (centres undefined), the inhibition is 20.4%.

Take `COc1ccc(-n2c(C)cc(C(=O)CSc3nnc(-c4cccs4)o3)c2C)cc1`: the inhibition was 90.8% (active).

On to `CC(Sc1sc(=S)sc1SC(C)C(=O)O)C(=O)O` (centres undefined), for which the inhibition is 10.2%.

On to `Cc1cc(C)cc(OCC(=O)Nc2nc3ccc([N+](=O)[O-])cc3s2)c1`, for which the inhibition was 48.4%.

With `O=S(=O)(NCCNS(=O)(=O)c1ccccc1)c1ccccc1`, the inhibition was 34.1%.

`COc1ccc(OCCCC(=O)Nc2nnc(C3CCCO3)s2)cc1` (centres undefined): the inhibition was 45.3%.

Turning to `CCN(CC)CC(=O)Nc1nn(-c2ccccc2)nc1C(N)=O`, the inhibition is -20.1%.

With `COc1ccc(C2=NOC(C(=O)NCc3ccco3)C2)cc1OC` (centres undefined), the inhibition was -31.2%.

With `CN1CCN(S(=O)(=O)c2ccc(NC(=O)C3CCCO3)cc2)CC1` (centres undefined), the inhibition was 60% (active).

On to `Cn1c2ccccc2c2c(C(=O)N3CCN(c4ccc(F)cc4)CC3)cn(C3CCCC3)c(=O)c21`, for which the inhibition is 89.6% (active).

In the case of `COc1cc(CC(=O)NCc2cccs2)cc(OC)c1OC`, the inhibition is -31%.

Regarding `COc1cc(OC)cc(-c2nc3nc(C)c(CCC(=O)NCc4ccco4)c(C)n3n2)c1`, the inhibition is 15.8%.

Turning to `Cc1ccc(OCC(=O)Nc2ccc(-c3nc4ncccc4o3)cc2)cc1`, the inhibition was -6.6%.

For the compound `O=C(COC(=O)c1ccc(S(=O)(=O)N2CCc3ccccc3C2)cc1)NC(=O)NCc1ccco1`, the inhibition was 10.9%.

In the case of `Cn1nc(-c2ccccc2)c(-c2nc(-c3ccc(Cl)cc3)no2)c1Cl`, the inhibition is 0.9%.

As for `CCOc1ccccc1C(=O)NCc1ccco1`, the inhibition is -0.6%.

Regarding `c1csc(-c2nc(-c3ccncc3)no2)c1`, the inhibition is 11.1%.

Take `O=C(O)COc1nsnc1N1CCOCC1`: the inhibition is -22.9%.

Consider `CS(=O)(=O)c1ccc2nc(NC(=O)CN3CCCCCC3)sc2c1`, for which the inhibition is 25.1%.

In the case of `O=C(Nc1ccccc1F)C1C2C=CC3(O2)C1C(=O)N(c1cccnc1)C3C(=O)NC1CCCCC1` (centres undefined), the inhibition was -11.1%.

`Cc1occc1C(=O)Nc1nnc(-c2ccncc2)s1`: the inhibition was 90.1% (active).

In the case of `COc1ccc(CCNC(=O)C2CCCN(Cc3nc(-c4cccc(Cl)c4)oc3C)C2)cc1OC` (centres undefined), the inhibition is 58.8% (active).

As to `Cc1ccccc1-n1c(C)cc(/C=N/NC(=O)c2ccc(CN3CCOCC3)cc2)c1C`, the inhibition was 31.2%.

As for `O=C(O)c1ccc(COCC(F)(F)F)cc1`, the inhibition is -1.6%.

As to `CCOC(=O)CSC1=C(C#N)C(c2ccco2)C(C(=O)OCc2ccccc2)=C(C)N1` (centres undefined), the inhibition is 95.5% (active).

For `O=c1c([N+](=O)[O-])cc(C(F)(F)F)cn1Cc1cccc(Cl)c1`, the inhibition is 23.9%.

For the compound `CCOC(=O)N1CCN(C(=O)c2cc3c(ccc4ccccc43)oc2=O)CC1`, the inhibition was 45.9%.

As for `CCC1(C)N(O)C(C)(C)C(c2ccc(OC)cc2)=[N+]1[O-]` (centres undefined), the inhibition was 0.3%.

On to `CC(C)(C)C(=O)c1cnc(Nc2ccccc2)s1`, for which the inhibition is 33.1%.

On to `CCOC(=O)C1=C(CSc2nccn2C)NC(=O)NC1c1ccc(OC)cc1` (centres undefined), for which the inhibition was 17.2%.

With `O=C(CCc1ccc(S(=O)(=O)N2CCOCC2)cc1)Nc1ccc2ccccc2c1`, the inhibition was 55.3% (active).

Regarding `CC(C)OC(=O)CN1C(=O)c2ccccc2C1=O`, the inhibition was 4.9%.

As for `CC(=O)Oc1cccc(N2C(=O)CC(Nc3ccc(N4CCOCC4)cc3)C2=O)c1` (centres undefined), the inhibition was 19.9%.

For the compound `O=C(NC(Nc1nc2ccc([N+](=O)[O-])cc2s1)(C(F)(F)F)C(F)(F)F)c1ccccc1`, the inhibition was 97.4% (active).

Regarding `N#C/C(=C\c1ccccc1)c1n[nH]c(Cn2cncn2)n1`, the inhibition was 27%.

On to `Cc1ccccc1C(=O)NCCN=C1NS(=O)(=O)c2ccccc21`, for which the inhibition was 7.9%.

On to `COc1ccc(CCN(C(=O)COc2ccccc2)c2nc(-c3ccccc3)cs2)cc1OC`, for which the inhibition is 75.2% (active).

Consider `N#C/C=C\Oc1ccc(Cl)cc1N`, for which the inhibition is -10.4%.

Take `Cc1cccc(-n2c(O)c(C=Nc3ccccc3N)c(=O)[nH]c2=O)c1`: the inhibition is 0.2%.

As to `O=C(C1CC1)N1CCN=C1SCc1ccc(Cl)cc1`, the inhibition was 21.3%.

In the case of `Cc1ccc(N2C(=O)CC(Sc3ncn[nH]3)C2=O)cc1` (centres undefined), the inhibition is -1.5%.

With `COC(=O)C1C(=O)NCC1c1ccc(OC)cc1` (centres undefined), the inhibition was -19.7%.

Regarding `OC(COCCC12CC3CC(CC(C3)C1)C2)CN1CCCCC1` (centres undefined), the inhibition is 3.4%.

Consider `CCCC(=O)N(CCc1ccccc1)Cc1nc2ccccc2c(=O)[nH]1`, for which the inhibition is 38.3%.

In the case of `CCc1c(C)sc(NC(=O)c2ccc(Br)o2)c1C(=O)OC`, the inhibition is -40.5%.

As for `CCOC(=O)CSc1nc2c(sc(=S)n2CCc2ccccc2)c(=O)n1Cc1ccco1`, the inhibition is 66.9% (active).

For `FC(F)(F)c1cccc(-c2cc3ccccc3nc2N2CCCC2)c1`, the inhibition was 11.5%.

For `Cn1c(=O)c2c(nc(NCCc3ccccc3)n2Cc2ccccc2)n(C)c1=O`, the inhibition was 5.6%.

Turning to `Cc1nnc(SCC(=O)N2CCc3ccccc3C2)s1`, the inhibition is 0%.

Regarding `Cc1cc([N+](=O)[O-])c(N2CCC[C@@H]2C(=O)O)c([N+](=O)[O-])c1`, the inhibition is 5.1%.

Take `S=c1[nH]nc(-c2ccc(Cl)cc2)n1CC1CCCO1` (centres undefined): the inhibition was 15.7%.

With `CCOc1cccc(NC(=O)CC#N)c1`, the inhibition is -19.3%.

Turning to `COC(=O)c1cc(OC)c(OC)cc1NC(=O)CSc1ccc(C)cc1`, the inhibition was 21.1%.

For `CCNC(=O)NC(=O)C(C)OC(=O)c1cc(S(=O)(=O)N2CCCCCC2)ccc1OC` (centres undefined), the inhibition was 98.5% (active).

Consider `CN(C(=O)CSc1nnnn1-c1ccccc1)C1CCCCC1`, for which the inhibition is 36.3%.

For the compound `CCOC(=O)Cc1c(C)nc2c(C#N)c(C)nn2c1C`, the inhibition is -3.2%.

Consider `Cc1nc2nc(COc3ccccc3)[nH]n2c(=O)c1C`, for which the inhibition was 1.1%.

`Cn1c(=O)n(CCc2ccccc2)c(=O)c2c1nc1n2CCCN1c1ccccc1`: the inhibition was 14.3%.

With `Cc1ccc(-c2noc(CC(c3ccccc3)c3ccccc3)n2)cc1`, the inhibition is 55.2% (active).

As for `CCN(CC)c1nc(-c2ccccc2)cc(C(F)(F)F)c1C#N`, the inhibition is 89.5% (active).

With `CCC(C)Sc1nc(C)nc2c1c(=O)n(C)c(=O)n2C` (centres undefined), the inhibition was 8.4%.

Take `Cc1ccc(Cl)cc1NC(=O)COC(=O)C1CCCCC1`: the inhibition was 28.6%.

With `Cc1ccc2nc(S(=O)(=O)O)[nH]c2c1`, the inhibition was -11.8%.

For `Cc1ccc(S(=O)(=O)n2cnc3ccccc32)c(C)c1`, the inhibition is -7.6%.

With `CC1(C)Cc2cccc(OCC(=O)Nc3nccs3)c2O1`, the inhibition was 31%.

Regarding `Fc1ccc(Br)cc1/C=N/n1cnnc1`, the inhibition is 6.6%.

Take `CCCCNCc1ccc(SC)cc1`: the inhibition is 4.1%.

For `O=C(NCc1ccco1)c1cnn2c(C(F)(F)F)cc(-c3ccco3)nc12`, the inhibition was 17.5%.
